Source: PubChem (National Center for Advancing Translational Sciences (NCATS))
Ub-GFP proteasome = inhibits proteasome, raising ubiquitin-GFP reporter fluorescence | AID 526 | 67,000 tested, under 10 active | Potency, µM (highest dose often 45.9 µM), usual class: activators | Ubiquitin-GFP reporter cells, proteasome inhibition, GFP fluorescence; response scale: untreated = 0%, 10 µM MG-132 = 100%; active = well fitted activation curve with a large enough effect, not every such curve was filed as active; inconclusive = small, poorly fitted or top-dose-only effect, or another doubt; inactive = no such curve, though single readings can be large or run the other way
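Proteasome block read as GFP accumulation: ubiquitin(G76V)-GFP U2OS cells exposed to compound (2.9 nM–46 uM) for 4 hr at 37 C. Normalization used untreated cells as 0% and 10 uM MG-132 as 100%; concentration-response curves fitted.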
Tau filament bind = binders of human tau filaments; P10636; recombinant tau filaments, thioflavin S fluorescence, 15 h; filaments grown with octadecylsulfate alongside compound; Potency, µM (titrated, usually from 57.1 µM); actives 2% (n = 71,000);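 also: actives lower thioflavin S fluorescence by blocking filaments or displacing dye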
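Thioflavine S fluorescence (ex 450, em 510 nm) reports filaments formed from 1 uM human tau plus 30 uM ODS over 15 h at 37 C (10 mM HEPES pH 7.4, 100 mM NaCl, 5 mM DTT); compounds displacing dye or blocking filaments lower signal.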
HBB splice mod = alters splicing of the hemoglobin beta chain; HBB splicing reporter cell assay, activation; EGFP reporter with mutant IVS2-654 intron; response scale: normalised to 500 nM splice-correcting PNA; Potency, µM (series often up to 46.1 µM), most hits filed as activators; actives 0.06% (n = 65,000)
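HeLa cells stably expressing EGFP interrupted by mutant beta-globin intron 2 (IVS2-654), 500/well in 2% FCS. Treated with compound for 2 days at 37C. Splicing correction scored as total well GFP intensity (488 nm excitation, 500-520 nm emission); 500 nM antisense PNA served as control.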
15-hLO-2 inh = 15-hLO-2 (ALOX15B) enzyme inhibition; O15296; purified 15hLO-2, xylenol orange hydroperoxide absorbance; Potency, µM (highest dose often 57.1 µM), usual class: inhibitors; actives 0.56% (n = 110,000); also: nearly all actives have a fitted effect of over 60% in size
Target sequence (O15296 whole entry, looked up): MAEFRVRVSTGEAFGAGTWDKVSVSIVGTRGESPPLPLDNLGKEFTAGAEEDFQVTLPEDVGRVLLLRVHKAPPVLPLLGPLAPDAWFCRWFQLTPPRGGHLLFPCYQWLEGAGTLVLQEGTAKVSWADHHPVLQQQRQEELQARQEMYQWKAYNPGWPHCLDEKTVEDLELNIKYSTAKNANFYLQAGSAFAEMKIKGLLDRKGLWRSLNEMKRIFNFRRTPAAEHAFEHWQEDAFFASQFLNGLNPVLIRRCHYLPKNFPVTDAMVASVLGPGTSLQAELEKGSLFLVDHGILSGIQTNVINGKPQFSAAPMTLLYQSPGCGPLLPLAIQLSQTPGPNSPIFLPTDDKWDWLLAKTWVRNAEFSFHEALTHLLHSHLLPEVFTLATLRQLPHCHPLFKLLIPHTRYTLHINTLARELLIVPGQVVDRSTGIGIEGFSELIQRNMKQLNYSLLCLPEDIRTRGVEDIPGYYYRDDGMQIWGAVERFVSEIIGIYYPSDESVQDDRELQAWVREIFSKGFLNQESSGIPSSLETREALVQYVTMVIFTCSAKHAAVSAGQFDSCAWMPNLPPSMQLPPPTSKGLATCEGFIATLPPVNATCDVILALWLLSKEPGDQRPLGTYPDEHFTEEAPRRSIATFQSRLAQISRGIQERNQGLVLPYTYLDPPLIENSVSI
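Read-out: hydroperoxide product oxidises ferrous iron, measured as xylenol orange complex via the 573-to-405 nm absorbance ratio after 30 min. Reaction: 50 nM enzyme, 15 min compound preincubation, 45 uM arachidonic acid, 90 min RT, Hepes pH 7.5 with Triton X-100.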
15-hLO inh = 15-hLO (ALOX15) enzyme inhibition; P16050; purified 15hLO-1, xylenol orange hydroperoxide absorbance; Potency, µM (doses to about 57.1 µM), actives largely listed as inhibitors; actives 1.4% (n = 74,000); AID 887; also: nearly all actives have a fitted effect of over 55% in size
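Inhibition is scored from a chromogenic endpoint. After 15 min enzyme-compound contact, arachidonic acid (50 uM final) reacts 6 min with 40 nM 15hLO-1 at room temperature, then Fe-XO reagent is added for 30 min and absorbance ratio recorded.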
Epigenetic mod = epigenetic GFP locus derepression in mouse cells; mouse C127i GFP locus derepression, cytometry, 30 h; Potency, µM (series often up to 46.1 µM); actives 0.09% (n = 68,000); AID 597
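Murine C127i mammary cells carrying a silenced, stably integrated CMV-driven GFP reporter were treated with compound for 30 hours at 37 C. After PBS washes, GFP-positive cells were counted by laser-scanning microplate cytometry.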
A number is an active result; [ ] = remark or other dose. Most compounds without a hit are left out; they make up all but 2.3% or so of the library. Unless noted, calls follow the shape of the dose curve; as a rule, active = well fitted curve in the direction sought with a large enough effect; inconclusive = small, poorly fitted or top-dose-only effect, or another doubt; inactive = no such curve, though single readings can be large; an effect the other way counts as inactive or inconclusive.

`N#Cc1c(/N=C/c2ccco2)sc2c1CCC2` gave Ub-GFP proteasome inactive, Tau filament bind 16µM, HBB splice mod inactive, 15-hLO-2 inh inactive, 15-hLO inh inactive and Epigenetic mod inactive.
For CCOC(=O)c1ccc(-n2c(=S)sc3c(=O)[nH]c(C)nc32)cc1 the results were Ub-GFP proteasome inactive, Tau filament bind inactive, HBB splice mod inactive, 15-hLO-2 inh inactive, 15-hLO inh 10µM and Epigenetic mod inactive.
For CCOC(=O)c1cnn2c(C(F)(F)F)cc(-c3ccccc3)nc12 the results were Ub-GFP proteasome inactive, Tau filament bind 12.6µM, HBB splice mod inactive[9.22 µM], 15-hLO-2 inh inactive, 15-hLO inh inactive and Epigenetic mod inactive.
`O=C(Nc1ccc(F)cc1)N1CCN(c2ccc3nnc(-c4ccc(F)cc4)n3n2)CC1` gave 15-hLO-2 inh inactive.
Screening O=c1cnc2cncnc2n1Cc1ccc(F)cc1 returned Ub-GFP proteasome inactive, Tau filament bind inactive, HBB splice mod inactive, 15-hLO-2 inh inactive, 15-hLO inh inactive and Epigenetic mod inactive[9.22 µM].
`OCCN1CCN(Cc2cc(Cl)c3cccnc3c2O)CC1` gave 15-hLO-2 inh inactive.
Screening COc1ccc(C(=O)Nc2nnc(-c3cccs3)s2)cc1 returned 15-hLO-2 inh inactive.
`CC(C)(CO[C@H]1C[C@H]2CC[C@@]1(C)C2(C)C)[N+](=O)[O-]` gave Ub-GFP proteasome inactive[9.17 µM], Tau filament bind inactive[11.4 µM], HBB splice mod inactive[9.22 µM], 15-hLO-2 inh inactive[11.4 µM], 15-hLO inh inactive[11.4 µM] and Epigenetic mod inactive[9.22 µM].
`O=C(c1ccc(Br)o1)N1CCN(c2ccc3nnc(-c4ccccc4)n3n2)CC1` gave Ub-GFP proteasome inactive, Tau filament bind inactive, HBB splice mod inactive, 15-hLO-2 inh inactive, 15-hLO inh 16µM and Epigenetic mod inactive.
N[C@@H](CCCCO)C(=O)O was read as Ub-GFP proteasome inactive[9.17 µM], Tau filament bind inactive[11.4 µM], HBB splice mod inactive[9.22 µM], 15-hLO-2 inh inactive[11.4 µM], 15-hLO inh inactive[11.4 µM] and Epigenetic mod inactive[9.22 µM].
Screening Cc1nc2ccc(F)cc2cc1C(=O)NCC1CCCO1 (centres undefined) returned Ub-GFP proteasome inactive, Tau filament bind 12.6µM, HBB splice mod inactive, 15-hLO-2 inh inactive, 15-hLO inh inactive and Epigenetic mod inactive.
`CS[C@@H](CC(=O)O)C(=O)O` gave Ub-GFP proteasome inactive[9.17 µM], Tau filament bind inactive[11.4 µM], HBB splice mod inactive[9.22 µM], 15-hLO-2 inh inactive[11.4 µM], 15-hLO inh inactive[11.4 µM] and Epigenetic mod inactive[9.22 µM].
O=c1c2ccccc2sn1-c1cc(S(=O)(=O)N2CCOCC2)ccc1N1CCOCC1 was read as Ub-GFP proteasome inactive, Tau filament bind inactive, HBB splice mod inactive, 15-hLO-2 inh 0.5µM, 15-hLO inh 16µM and Epigenetic mod inactive.
`CCOc1cc(-c2cc(-c3ccccc3)nc(N)c2C#N)ccc1O` gave 15-hLO-2 inh inactive.
`N#CCc1c(C#N)c(N)nc(N2CCN(Cc3ccc4c(c3)OCO4)CC2)c1C#N` gave 15-hLO-2 inh inactive.
`C[C@@H]1O[C@@H](n2cc(F)c(=O)[nH]c2=O)[C@H](O)[C@@H]1O` gave Ub-GFP proteasome inactive, Tau filament bind inactive, HBB splice mod inactive, 15-hLO-2 inh inactive, 15-hLO inh inactive and Epigenetic mod inactive.
Screening CSCCOC(=O)C1=C(C)Nc2ccc(C)cc2S1 returned 15-hLO-2 inh 5µM.
For COC(=O)/C=C\c1cc(O)ccc1O the results were Ub-GFP proteasome inactive, Tau filament bind inconclusive, 15-hLO-2 inh inconclusive, 15-hLO inh inconclusive and Epigenetic mod inactive.
CN(C)c1ccc(-c2ccc3ncnc(-n4ccnc4)c3c2)cc1 was read as Ub-GFP proteasome inactive, Tau filament bind 3.2µM, HBB splice mod inactive, 15-hLO-2 inh inactive, 15-hLO inh inactive and Epigenetic mod inactive[9.22 µM].
Screening O=c1[nH]c2cc3c(cc2cc1CN(Cc1cccs1)Cc1nnnn1Cc1ccco1)OCCO3 returned Ub-GFP proteasome inactive, Tau filament bind inactive, HBB splice mod inactive, 15-hLO-2 inh inactive, 15-hLO inh 10µM and Epigenetic mod inactive.
Screening N#Cc1c(Sc2ncc(C(F)(F)F)cc2Cl)nsc1C/C=N\OCc1ccccc1Br returned 15-hLO-2 inh 13µM.
For NS(=O)(=O)c1ccc(NC(=O)Nc2ccccc2F)cc1 the results were Ub-GFP proteasome inactive[9.17 µM], Tau filament bind inactive[11.4 µM], HBB splice mod inactive[9.22 µM], 15-hLO-2 inh inactive[11.4 µM], 15-hLO inh inactive[11.4 µM] and Epigenetic mod inactive[9.22 µM].
`O=c1c(O)cc(C2Oc3cc(O)cc(O)c3CC2O)cc2c(C3Oc4cc(O)cc(O)c4CC3O)cc(O)c(O)c12` (centres undefined) gave 15-hLO-2 inh inactive and 15-hLO inh inconclusive.
`COc1ccc(CCNC(=S)NC(=O)c2ccccc2)cc1OC` gave 15-hLO-2 inh 12.6µM.
For Cc1cccc2cc3c(nc12)SC(=NCC1CCCO1)N(Cc1ccco1)C3 (centres undefined) the results were Ub-GFP proteasome inactive, Tau filament bind inconclusive, HBB splice mod inactive, 15-hLO-2 inh inactive, 15-hLO inh 10µM and Epigenetic mod 3.16µM.
Screening COc1ccc(Nc2cc(C(=O)NCCCN3CCN(C)CC3)c3ccccc3n2)cc1OC returned Ub-GFP proteasome inactive, Tau filament bind 15.8µM, HBB splice mod inactive, 15-hLO-2 inh inconclusive, 15-hLO inh inactive and Epigenetic mod inactive.
`Cc1ccc(/C=N/c2sc3c(c2C#N)CCCCC3)o1` gave Ub-GFP proteasome inactive, Tau filament bind inactive, HBB splice mod inactive, 15-hLO-2 inh inactive, 15-hLO inh 25µM and Epigenetic mod inactive.
Screening Cc1c(Cl)ccc2c1NC(=O)[C@]21[C@@H]2C(=O)N(Cc3ccccc3)C(=O)[C@@H]2[C@@H]2CCCN21 returned Ub-GFP proteasome inactive, Tau filament bind 25µM, HBB splice mod inactive, 15-hLO-2 inh inactive, 15-hLO inh inconclusive and Epigenetic mod inactive.
For CC(C)=C1C2CCC1C1C(=O)N(c3nc(-c4ccc(F)cc4)c(C)s3)C(=O)C21 (centres undefined) the results were 15-hLO-2 inh inactive.
Screening Cc1cc(C)n(-c2nc(Nc3ccccc3)nc(-n3nc(C)cc3C)n2)n1 returned Ub-GFP proteasome inactive, Tau filament bind inactive, 15-hLO-2 inh inactive, 15-hLO inh inactive and Epigenetic mod inactive.
COc1cccc(-c2nc(N(C)Cc3ccco3)c3ccccc3n2)c1 was read as Ub-GFP proteasome inactive, Tau filament bind inactive, HBB splice mod inactive, 15-hLO-2 inh inactive, 15-hLO inh 10µM and Epigenetic mod inactive[9.22 µM].
